Most compounds without a hit are left out; they make up all but 15% or so of the library.
Gal4-VP16 FLuc = VP16 counterscreen qHTS for inhibitors of ROR gamma transcriptional activity. Drosophila S2 Gal4-VP16 UAS-luciferase, luminescence, 20 h. Potency, µM (titrated, usually from 53.6 µM), hits mostly inhibitors. AID 2546, 2010. hit rate 3.5% among 310,000;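 also: Gal4-VP16 expression switched on by copper sulfate through the metallothionein promoter; nearly all actives have a fitted effect of over 50% in size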
DT40 TDP1 no CPT = qHTS for Inhibitors of human tyrosyl-DNA phosphodiesterase 1 (TDP1): qHTS in cells in absence of CPT; DT40 Tdp1-/- hTDP1 cells, no CPT, ATP luminescence, 48 h; Potency, µM (series often up to 46.2 µM), hits mostly inhibitors; hit rate 15% among 420,000; also: nearly all actives have a fitted effect of over 55% in size
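Growth of hTDP1-complemented DT40 Tdp1-knockout cells is measured by ATP luminescence after at least 48 hr compound exposure at 37 °C, with DMSO substituting for the 20 nM CPT used in the parallel screen.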
TDP1 cell CPT = qHTS for Inhibitors of human tyrosyl-DNA phosphodiesterase 1 (TDP1): qHTS in cells in presence of CPT; chicken DT40 Tdp1-/-;hTDP1 cells + 20 nM CPT, ATP luminescence, 48 h; AID 686979, 2013; hit rate 12% among 420,000; Potency, µM (highest dose often 46.2 µM), most hits filed as inhibitors; also: nearly all actives have a fitted effect of over 55% in size
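Chicken DT40 Tdp1-/- cells stably complemented with human TDP1 were seeded at 400 cells/well in medium containing 20 nM camptothecin, exposed to pin-transferred compounds, and grown at 37 °C for at least 48 hr. Viability was read as ATP luminescence.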
RORgamma inh = qHTS for inhibitors of ROR gamma transcriptional activity; Potency, µM (doses to about 53.6 µM), actives largely listed as inhibitors; hit rate 5.4% among 310,000; Nuclear receptor ROR-gamma (Mus musculus), P51450; Drosophila S2 Gal4-RORgamma UAS-luciferase reporter, 20 h; also: nearly all actives have a fitted effect of over 60% in size
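Luciferase reporter read in Schneider cells carrying Gal4-RORγ (mouse) and UAS-Photinus luciferase; cells given compound 1 h before 700 uM copper sulfate induction, then incubated 20 h at ambient temperature.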
12-LOX inh = Primary qHTS assay for inhibitors of human arachidonate 12S-lipoxygenase (ALOX12): Round 2. Polyunsaturated fatty acid lipoxygenase ALOX12 (Homo sapiens), P18054. purified 12hLO, xylenol orange hydroperoxide absorbance. Potency, µM (highest dose often 108 µM), most hits filed as inhibitors. hit rate 1.1% among 580,000. AID 1671190, 2021
Target sequence (P18054 whole entry, looked up): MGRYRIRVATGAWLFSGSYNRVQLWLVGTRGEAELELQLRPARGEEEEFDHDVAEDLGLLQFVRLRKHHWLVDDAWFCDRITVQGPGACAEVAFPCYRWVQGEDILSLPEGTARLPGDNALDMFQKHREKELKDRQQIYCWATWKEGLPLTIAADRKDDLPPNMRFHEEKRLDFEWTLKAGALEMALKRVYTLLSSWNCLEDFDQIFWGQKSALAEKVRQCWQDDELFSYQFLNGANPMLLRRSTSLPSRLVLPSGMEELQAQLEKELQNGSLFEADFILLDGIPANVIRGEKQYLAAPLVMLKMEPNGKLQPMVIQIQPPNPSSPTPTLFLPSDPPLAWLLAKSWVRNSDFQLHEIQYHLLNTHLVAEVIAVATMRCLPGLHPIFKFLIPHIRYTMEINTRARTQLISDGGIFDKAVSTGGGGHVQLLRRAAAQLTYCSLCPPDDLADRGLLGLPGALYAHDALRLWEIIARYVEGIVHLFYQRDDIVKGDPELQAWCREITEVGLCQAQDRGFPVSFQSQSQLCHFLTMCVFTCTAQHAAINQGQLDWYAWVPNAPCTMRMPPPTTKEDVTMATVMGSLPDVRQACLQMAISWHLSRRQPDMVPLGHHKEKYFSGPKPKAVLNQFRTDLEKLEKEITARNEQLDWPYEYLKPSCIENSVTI
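Purified human 12hLO (150 nM final) in 25 mM Hepes, 0.01% Triton X-100, pH 7.0 was preincubated 15 min at room temperature with compound. Then 40 uM arachidonic acid was added, 30 min. Hydroperoxide was read by Fe-XO absorbance ratio 573/405 nm.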
ELG1 DNA repair = qHTS screen for small molecules that inhibit ELG1-dependent DNA repair in human embryonic kidney (HEK293T) cells expressing luciferase-tagged ELG1 | Potency, µM (top dose mostly 46.1 µM), most hits filed as inhibitors | hit rate 2.3% among 330,000 | HEK293T ELG1-luciferase reporter, luminescence, 16 h; DNA damage induced by 5-fluorouridine | AID 504467, 2011; also: nearly all actives have a fitted effect of over 55% in size
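Step one: seed 2,000 cells per well. Step two: pin-transfer compound or DMSO alongside 5-fluorouridine. Step three: incubate 16 hr, 37 °C, 5% CO2. Step four: add ONE-Glo, wait 30 min, read luminescence.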
Numbers stand for hits; [ ] = dose if it differs, or a comment. Calls follow the shape of the dose curve; as a rule, active = well fitted curve in the direction sought with a large enough effect; inconclusive = small, poorly fitted or top-dose-only effect, or another doubt; inactive = no such curve, though single readings can be large; an effect the other way counts as inactive or inconclusive.

O=C(NCCc1ccccc1Cl)c1sc2ncccc2c1-n1cccc1 was read as DT40 TDP1 no CPT inconclusive, TDP1 cell CPT 23µM and 12-LOX inh inactive.
For C/C(=N\Nc1nc2ccccc2s1)c1ccc(Br)s1 the results were Gal4-VP16 FLuc inconclusive, DT40 TDP1 no CPT inconclusive, TDP1 cell CPT inconclusive, RORgamma inh 7.1µM, 12-LOX inh inactive and ELG1 DNA repair inactive.
`COc1ccc(OC)c(-c2csc(NC(=O)C3COc4ccccc4O3)n2)c1` (configuration not stated) gave Gal4-VP16 FLuc inactive, DT40 TDP1 no CPT 16µM, TDP1 cell CPT inconclusive, RORgamma inh inactive, 12-LOX inh inactive and ELG1 DNA repair inconclusive.
`CCC(=O)N1CCc2cc(S(=O)(=O)CCC(=O)N3CCN(c4ccc(F)cc4)CC3)ccc21` gave Gal4-VP16 FLuc inactive, DT40 TDP1 no CPT 23.1µM, TDP1 cell CPT 20.6µM, RORgamma inh inactive, 12-LOX inh inactive and ELG1 DNA repair inconclusive.
CCOC(=O)c1ccccc1NS(=O)(=O)c1ccc(OCC)cc1 was read as Gal4-VP16 FLuc inactive, DT40 TDP1 no CPT 13µM, TDP1 cell CPT 7.9µM, RORgamma inh inactive, 12-LOX inh inactive and ELG1 DNA repair inconclusive.
Screening O=C1NC2(CCCCC2)C(=O)N1Cc1cccc(C(F)(F)F)c1 returned Gal4-VP16 FLuc inactive, DT40 TDP1 no CPT inactive, TDP1 cell CPT inactive, RORgamma inh inactive, 12-LOX inh inactive and ELG1 DNA repair 9.2µM.
Screening Cc1nc2c(OCCOc3ccccc3)cccn2c1N(C)C(=O)CCC1CCCC1 returned DT40 TDP1 no CPT inconclusive, TDP1 cell CPT inconclusive and 12-LOX inh inactive.
O=C(c1cccc(S(=O)(=O)N2CCN(c3ccccc3)CC2)c1)N1CCCC(C(F)(F)F)C1 (configuration not stated) was read as DT40 TDP1 no CPT 5.2µM, TDP1 cell CPT 7.3µM, 12-LOX inh inactive and ELG1 DNA repair inconclusive.
`CCOc1ccc(C(C)=O)cc1CN(C)CC(=O)Nc1ccc(Cl)c(Cl)c1` gave 12-LOX inh inactive.
Screening COc1ccc(Cc2nc3ccc(C(=O)NC4CCOC4)cc3o2)cc1OC (configuration not stated) returned DT40 TDP1 no CPT inconclusive, TDP1 cell CPT 12µM and 12-LOX inh inactive.
`Cc1ccccc1OCC(=O)Nc1nc(-c2ccncc2)cs1` gave DT40 TDP1 no CPT 14.6µM, TDP1 cell CPT 20.6µM, 12-LOX inh inactive and ELG1 DNA repair inconclusive.
c1ccc(-c2cc3nc(NCc4cccs4)ccn3n2)cc1 was read as DT40 TDP1 no CPT inconclusive, TDP1 cell CPT inactive and 12-LOX inh inactive.
`COc1ccc(Cl)cc1C(=O)N1CC(=O)N(c2ccccc2C#N)CC1C` (configuration not stated) gave 12-LOX inh inactive.
`Cc1csc2c(N3CCN(C(=O)c4ccc(C(C)(C)C)cc4)CC3)ncnc12` gave Gal4-VP16 FLuc inconclusive, DT40 TDP1 no CPT 4.1µM, TDP1 cell CPT inconclusive, RORgamma inh inconclusive, 12-LOX inh inactive and ELG1 DNA repair 15µM.
Screening CCOC(=O)c1c(-c2ccccc2)csc1NC(=O)CSc1nnnn1C returned Gal4-VP16 FLuc inactive, DT40 TDP1 no CPT inconclusive, TDP1 cell CPT 18µM, RORgamma inh inactive, 12-LOX inh inactive and ELG1 DNA repair 4.1µM.
For COc1cc(C(=O)NC2CCN(Cc3ccccc3)CC2)cc(Cl)c1OC the results were Gal4-VP16 FLuc inactive, DT40 TDP1 no CPT inconclusive, TDP1 cell CPT inconclusive, RORgamma inh inactive, 12-LOX inh inactive and ELG1 DNA repair inactive.
CN(C)CCN1CCC(N2CCN(C(=O)c3ccnn3C)CC2)C1=O (configuration not stated) was read as 12-LOX inh inactive.
`CC1CCCC(C)N1/N=C/c1ccc(O)c(O)c1` (configuration not stated) gave Gal4-VP16 FLuc inactive, DT40 TDP1 no CPT 23µM, TDP1 cell CPT inactive, RORgamma inh inactive, 12-LOX inh inconclusive and ELG1 DNA repair inactive.
COC(=O)c1sc(-c2ccc(C(C)(C)C)cc2)cc1NC(=O)CCC(=O)O was read as Gal4-VP16 FLuc inconclusive, DT40 TDP1 no CPT inconclusive, TDP1 cell CPT 16µM, RORgamma inh inactive, 12-LOX inh inconclusive and ELG1 DNA repair inconclusive.
`Cn1nc(C(=O)N2CCN(CC(=O)N3CCCC3)CC2)c2ccccc2c1=O` gave 12-LOX inh inactive.
`CCOCCCNCc1ccc(C)s1` gave 12-LOX inh inactive.
Screening Cc1cccc(C(=O)CC(=O)c2cccc(C)c2)c1 returned 12-LOX inh inactive.
COc1cccc(-c2cc(C(F)(F)F)n3ncc(C(=O)O)c3n2)c1 was read as DT40 TDP1 no CPT inactive, TDP1 cell CPT inactive, RORgamma inh inactive[0.365 µM], 12-LOX inh inactive and ELG1 DNA repair inactive.
Screening Cc1ccc(NC(=O)NCc2nc(-c3cccc(Cl)c3)oc2C)cc1 returned 12-LOX inh inactive.
Screening ClCCn1cnc2c(SCc3ccccc3Cl)ncnc21 returned DT40 TDP1 no CPT 0.82µM, TDP1 cell CPT inconclusive and 12-LOX inh inconclusive.
CC(C)(C)c1nnc(N/N=C/c2ccc(Br)cc2)n(N)c1=O was read as Gal4-VP16 FLuc 2.8µM, DT40 TDP1 no CPT inconclusive, TDP1 cell CPT inconclusive, RORgamma inh 2.8µM, 12-LOX inh inactive and ELG1 DNA repair inactive.
COc1cccc([C@@H]2CN(C(=O)c3cnn(C)c3)C[C@H]2C(=O)O)c1OC was read as 12-LOX inh inactive.
For Cc1cccc(-c2nnc3n2N=C(c2ccccc2Br)CS3)c1 the results were Gal4-VP16 FLuc inconclusive, DT40 TDP1 no CPT 21µM, TDP1 cell CPT 21µM, RORgamma inh inconclusive, 12-LOX inh inactive and ELG1 DNA repair inactive.
CCN(CC)c1ccc(S(=O)(=O)N2CCCCC2)cc1NC(=O)CN1C(=O)NC2(CCCC2)C1=O was read as DT40 TDP1 no CPT inconclusive, TDP1 cell CPT inactive, 12-LOX inh inactive and ELG1 DNA repair inactive.
`Cc1nc2ccccc2c(=O)n1Cc1ccco1` gave Gal4-VP16 FLuc inactive, DT40 TDP1 no CPT inactive, TDP1 cell CPT inactive, RORgamma inh inactive, 12-LOX inh inactive and ELG1 DNA repair inactive.

Screens as filed in PubChem.
